Results as given in PubChem BioAssay (NCI).
The panel holds about 83,000 compounds, 20% with a hit somewhere; the sample as a whole holds those more often.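 The test compound was applied at a single concentration to cells in 96-well plates for 48 hours, and percent growth was recorded.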 The source made the active and inactive calls. The calls were made as follows: active = growth percent below 10; inactive = the rest.

What was measured:
Assay in all cases: NCI-60 one-dose screen, 48 h (100 = growth as untreated, 0 = no growth, -100 = all killed)
Details in all cases: 10 µM unless noted
NCI-H23 lung = system: NCI-H23 lung
NCI-H226 lung = system: NCI-H226 lung
NCI-H322M lung = system: NCI-H322M lung
HOP-62 NSCLC = system: HOP-62 NSCLC
NCI-H460 lung = system: NCI-H460 lung
HOP-92 NSCLC = system: HOP-92 NSCLC
NCI-H522 lung = system: NCI-H522 lung
A549/ATCC NSCLC = system: A549/ATCC NSCLC
786-0 renal = system: 786-0 renal
COLO 205 colon = system: COLO 205 colon

Measured: growth

Cc1ccc(Nc2ncnc3c2c(C)nn3-c2ccc([N+](=O)[O-])cc2)cc1
inactive: NCI-H23 lung 77.3% | NCI-H322M lung 88.5% | HOP-62 NSCLC 60.3% | NCI-H460 lung 30.7% | HOP-92 NSCLC 111% | NCI-H522 lung 74.8% | A549/ATCC NSCLC 45.1% | 786-0 renal 86.9% | COLO 205 colon 72.2%
active: NCI-H226 lung 8.18%

CCCC(=O)NC(c1cccnc1)c1ccc2c(C)ccnc2c1O (stereo not given)
inactive: NCI-H23 lung 37.8% | NCI-H226 lung 17.2% | NCI-H322M lung 27.2% | HOP-62 NSCLC 23.4% | HOP-92 NSCLC 47.2% | A549/ATCC NSCLC 16% | 786-0 renal 26%
active: NCI-H460 lung 6.08% | NCI-H522 lung 0.954% | COLO 205 colon 9.55%

C/C(=N/Nc1nc(N/N=C(/C)c2ccc([N+](=O)[O-])cc2)nc(N2CCOCC2)n1)c1ccc([N+](=O)[O-])cc1
inactive: NCI-H23 lung 57.9% | NCI-H226 lung 41.9% | NCI-H322M lung 86.7% | HOP-62 NSCLC 86.2% | NCI-H460 lung 78.1% | HOP-92 NSCLC 64.1% | NCI-H522 lung 61.7% | A549/ATCC NSCLC 73.9% | 786-0 renal 66.9% | COLO 205 colon 94.8%

Cc1ccc(-c2cc(-c3cccc4ccccc34)n3c(n2)nc2ccccc23)cc1
inactive: NCI-H23 lung 82% | NCI-H226 lung 57.9% | NCI-H322M lung 90.6% | HOP-62 NSCLC 67.5% | NCI-H460 lung 21.9% | HOP-92 NSCLC 71.6% | NCI-H522 lung 76.9% | A549/ATCC NSCLC 39.6% | 786-0 renal 47.6% | COLO 205 colon 59.7%

O=C(O)c1ccc(-n2cc(CNc3ccc(Cl)cc3)c(-c3ccc(F)cc3)n2)cc1
inactive: NCI-H23 lung 104% | NCI-H226 lung 103% | NCI-H322M lung 95.5% | HOP-62 NSCLC 95.8% | NCI-H460 lung 98.4% | HOP-92 NSCLC 117% | NCI-H522 lung 91.2% | A549/ATCC NSCLC 85.4% | 786-0 renal 101% | COLO 205 colon 119%

CNC(=O)c1cc(Oc2ccc3nc(NC(=O)c4cccc(C(F)(F)F)c4)sc3c2)ccn1
inactive: NCI-H23 lung 101% | NCI-H226 lung 104% | NCI-H322M lung 103% | HOP-62 NSCLC 117% | NCI-H460 lung 103% | HOP-92 NSCLC 110% | NCI-H522 lung 98.9% | A549/ATCC NSCLC 101% | 786-0 renal 97.2% | COLO 205 colon 112%

CC1=CC(=O)CC(C)(C)[C@@]1(O)/C=C/C(C)=C\C(=O)O
active: NCI-H23 lung -29.3% | NCI-H226 lung -46.5% | NCI-H322M lung -11.3% | HOP-62 NSCLC -41.6% | NCI-H460 lung -6.19% | HOP-92 NSCLC -14.6% | NCI-H522 lung -41.6% | A549/ATCC NSCLC -27.6% | 786-0 renal -43.2% | COLO 205 colon -57.6%

N/C(=N\c1nc2ccc([N+](=O)[O-])cc2s1)C(Cl)(Cl)Cl
inactive: NCI-H23 lung 91.3% | NCI-H226 lung 85.2% | NCI-H322M lung 10.5% | HOP-62 NSCLC 41.9% | NCI-H460 lung 14.3% | HOP-92 NSCLC 36.2% | NCI-H522 lung 85.3% | A549/ATCC NSCLC 26.5% | 786-0 renal 80.5% | COLO 205 colon 32%

Nc1c(C(=O)c2ccccc2)sc2nc(-c3cnccn3)cc(-c3cccs3)c12
inactive: NCI-H23 lung 104% | NCI-H226 lung 95.8% | NCI-H322M lung 100% | HOP-62 NSCLC 97.6% | NCI-H460 lung 103% | HOP-92 NSCLC 106% | NCI-H522 lung 96.8% | A549/ATCC NSCLC 102% | 786-0 renal 106% | COLO 205 colon 108%

O=C(O)c1ccc(-n2cc(CNc3ccc(F)cc3)c(-c3ccc(C(F)(F)F)cc3)n2)cc1
inactive: NCI-H23 lung 93.3% | NCI-H226 lung 88.8% | NCI-H322M lung 89.9% | HOP-62 NSCLC 81.3% | NCI-H460 lung 84.4% | HOP-92 NSCLC 78.3% | NCI-H522 lung 93.8% | A549/ATCC NSCLC 74% | 786-0 renal 105% | COLO 205 colon 103%

COc1ccc([C@@H]2[C@@H](O)C(=O)N2c2cc(OC)c(OC)c(OC)c2)cc1Cl
active: NCI-H460 lung 2.22% | HOP-92 NSCLC -2.92% | NCI-H522 lung -8.73% | COLO 205 colon -81.1%
inactive: NCI-H23 lung 28% | NCI-H226 lung 33.3% | NCI-H322M lung 44.8% | HOP-62 NSCLC 24.5% | A549/ATCC NSCLC 22.2% | 786-0 renal 18.9%

COC(=O)Nc1ccc(-c2nc(-c3cccc(O)c3)c(-c3ccnc(Br)c3)[nH]2)cc1
inactive: NCI-H23 lung 67.2% | NCI-H226 lung 63.8% | NCI-H322M lung 68.4% | HOP-62 NSCLC 64.7% | NCI-H460 lung 26.8% | HOP-92 NSCLC 51.5% | NCI-H522 lung 56% | A549/ATCC NSCLC 62.2% | 786-0 renal 34.6% | COLO 205 colon 95.4%

COc1ccccc1/C=C/C=N/NC1=NC2C(S1)N(C)C(=O)N2c1ccccc1 (stereo not given)
inactive: NCI-H23 lung 30.1% | NCI-H226 lung 45.5% | NCI-H322M lung 38.1% | HOP-62 NSCLC 46% | HOP-92 NSCLC 38.9% | NCI-H522 lung 13.1% | A549/ATCC NSCLC 22.5% | 786-0 renal 16.8%
active: NCI-H460 lung 2.27% | COLO 205 colon -4.6%

COc1ccc(-c2nc(SCC(C)C)nc(N/N=C\c3cccc([N+](=O)[O-])c3)c2C#N)cc1
active: 786-0 renal 4.44%
inactive: NCI-H23 lung 46.4% | NCI-H226 lung 38% | NCI-H322M lung 38.3% | HOP-62 NSCLC 31.3% | NCI-H460 lung 14.1% | HOP-92 NSCLC 16.2% | NCI-H522 lung 59.4% | A549/ATCC NSCLC 24.8% | COLO 205 colon 85.8%

CCOC(=O)C1=C(C)N=C2Sc3ccccc3N2C1c1ccccc1 (stereo not given)
inactive: NCI-H23 lung 85.2% | NCI-H226 lung 89.2% | NCI-H322M lung 86.8% | HOP-62 NSCLC 101% | NCI-H460 lung 91.2% | HOP-92 NSCLC 75.4% | NCI-H522 lung 73.9% | A549/ATCC NSCLC 82.9% | 786-0 renal 87.7% | COLO 205 colon 96%

CCCC(=O)NC(c1cccnc1)c1cc(C(C)=O)c2cccnc2c1O (stereo not given)
inactive: NCI-H23 lung 48.6% | NCI-H226 lung 25% | NCI-H322M lung 26.9% | HOP-62 NSCLC 26.2% | NCI-H460 lung 12.1% | HOP-92 NSCLC 43.3% | NCI-H522 lung 18.6% | A549/ATCC NSCLC 18.9% | 786-0 renal 32.2% | COLO 205 colon 15.6%

O=c1[nH]c2cc(Cl)ccc2n1C1CCN(c2ccc3nnc(Cl)n3n2)CC1
inactive: NCI-H23 lung 91% | NCI-H226 lung 87.4% | NCI-H322M lung 87.7% | HOP-62 NSCLC 95.4% | NCI-H460 lung 100% | HOP-92 NSCLC 103% | NCI-H522 lung 87.2% | A549/ATCC NSCLC 88.3% | 786-0 renal 97.3% | COLO 205 colon 107%

Cc1cn(-c2cc(NC(=O)c3cncc(C#Cc4cnc5ccc(O[C@H]6CCOC6)nn45)c3)cc(C(F)(F)F)c2)cn1
active: HOP-92 NSCLC -9.26%
inactive: NCI-H23 lung 53.7% | NCI-H226 lung 44.9% | NCI-H322M lung 105% | HOP-62 NSCLC 87.9% | NCI-H460 lung 99.9% | NCI-H522 lung 93.2% | A549/ATCC NSCLC 91.7% | 786-0 renal 105% | COLO 205 colon 69.1%

CC1OC(O[C@@H]2[C@H](O)C(CO)OC(O[C@H]3COC(O[C@H]4CC[C@]5(C)[C@H]6CC[C@]78OC[C@@]9(CC[C@](C)(C=O)C[C@H]97)C(=O)C[C@@]8(C)[C@]6(C)CC[C@H]5C4(C)C)[C@@H](O)[C@@H]3O)[C@H]2OC2OC[C@@H](O)[C@@H](O)[C@@H]2O)[C@@H](O)[C@@H](O)[C@H]1O (stereo not given in full)
inactive: NCI-H23 lung 94.8% | NCI-H226 lung 82.7% | NCI-H322M lung 93.3% | HOP-62 NSCLC 75.2% | NCI-H460 lung 98.5% | HOP-92 NSCLC 79.5% | NCI-H522 lung 87.1% | A549/ATCC NSCLC 90.6% | 786-0 renal 95.5% | COLO 205 colon 92.6%

CCOC(=O)Nc1cccc(-n2cnc3cc(-c4ccc(O)cc4)ccc32)c1
active: NCI-H460 lung 4.77% | NCI-H522 lung -12.7% | COLO 205 colon -4.06%
inactive: NCI-H23 lung 32.3% | NCI-H226 lung 33.3% | NCI-H322M lung 47.3% | HOP-62 NSCLC 46.7% | HOP-92 NSCLC 116% | A549/ATCC NSCLC 28.3% | 786-0 renal 31.6%

c1ccc(-c2n(Cc3ccc4ccccc4c3)c3c4ccccc4c4ccccc4c3[n+]2Cc2ccc3ccccc3c2)cc1
active: NCI-H23 lung -79.9% | NCI-H226 lung -74% | NCI-H322M lung -80.1% | HOP-62 NSCLC -69.2% | NCI-H460 lung -62.9% | HOP-92 NSCLC -77% | NCI-H522 lung -74.9% | A549/ATCC NSCLC -69.2% | 786-0 renal -67% | COLO 205 colon -59.5%

CC(C)C(=O)Nc1ccc(-c2nc(-c3cccc(O)c3)c(-c3ccnc(Br)c3)[nH]2)cc1
inactive: NCI-H23 lung 63.4% | NCI-H226 lung 65.4% | NCI-H322M lung 65.8% | HOP-62 NSCLC 42.6% | NCI-H460 lung 46.5% | HOP-92 NSCLC 39.5% | NCI-H522 lung 48.4% | A549/ATCC NSCLC 69.8% | 786-0 renal 12.9% | COLO 205 colon 59.3%

COc1ccc(S(=O)(=O)NCCCNc2nccc(-n3cnc4ccccc43)n2)cc1
inactive: NCI-H23 lung 91.9% | NCI-H226 lung 73.2% | NCI-H322M lung 104% | HOP-62 NSCLC 94.9% | NCI-H460 lung 97.3% | HOP-92 NSCLC 75.8% | NCI-H522 lung 81.1% | A549/ATCC NSCLC 106% | 786-0 renal 95.9% | COLO 205 colon 108%
